Data on 13 compounds can be found in PubChem BioAssay (NCI).

Compounds without any hit were thinned out: in the full panel of roughly 83,000, 20% have a hit.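 Assay: single dose, 48 h. Readout: percent growth (0 = no net growth; negative = cell death). Active: <10.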 Unmarked numbers belong to inactive results. Calls of active or inactive are those of the source.

Among the test systems are HCT-15 colon; HT29 colon; SNB-75 CNS; SNB-19 CNS; U251 CNS; PC-3 prostate; SK-MEL-5 melanoma; UACC-62 melanoma; LOX IMVI melanoma; SK-MEL-28 melanoma.
Common to all, as to experiment: NCI-60 one-dose screen, 48 h (100 = growth as untreated, 0 = no growth, -100 = all killed)
Conditions in all cases: 10 µM unless noted

Turning to `O=C1c2ccccc2OC=C(c2ccccc2)N1CCCCN1CCCCC1`, the growth in the assay with HCT-15 colon is 86.2%; in the assay with HT29 colon, 13.6%; in the assay on SNB-75 CNS it was 76.1%; in the assay with SNB-19 CNS it was 50.7%; in the assay with U251 CNS, 30.3%; in the assay with PC-3 prostate, 23.3%. For the same compound, the growth in the assay on SK-MEL-5 melanoma was 84.5%; in the assay on UACC-62 melanoma, 69.1%; in the assay with LOX IMVI melanoma, 54.5%; in the assay on SK-MEL-28 melanoma it was 87.3%.

Consider `OCc1cnccc1NC12CC3CC(CC(C3)C1)C2`, for which the growth was 103% in the assay with HCT-15 colon; 88.7% in the assay with HT29 colon; 105% in the assay on SNB-75 CNS; 101% in the assay with SNB-19 CNS; 98.9% in the assay on U251 CNS; 102% with PC-3 prostate. Also, the growth with SK-MEL-5 melanoma was 98.3%; in the assay on UACC-62 melanoma, 104%; with LOX IMVI melanoma, 96.7%; with SK-MEL-28 melanoma, 105%.

On to `O=C(Nc1ccc(-n2cc(-c3ccncc3)c(-c3ccc(O)c(Cl)c3)n2)cc1)c1ccc(Cl)c(C(F)(F)F)c1`, for which the growth in the assay on HCT-15 colon is 7.89% (active); with HT29 colon, -33.9% (active); in the assay with SNB-75 CNS, 59.7%; with SNB-19 CNS it was 40.2%; in the assay with U251 CNS, 15.7%; in the assay with PC-3 prostate, 14.4%. Further, the growth in the assay on SK-MEL-5 melanoma is -46.7% (active); in the assay with UACC-62 melanoma, 71.2%; with LOX IMVI melanoma, -47.6% (active); with SK-MEL-28 melanoma it was 44.3%.

For `CCCCCCCCCCCCCCCCNc1ccccc1`, the growth in the assay on HCT-15 colon was 103%; in the assay with HT29 colon, 87.1%; in the assay with SNB-75 CNS, 107%; with SNB-19 CNS it was 108%; in the assay with U251 CNS, 86.2%; with PC-3 prostate, 82%. In addition, the growth in the assay with SK-MEL-5 melanoma is 104%; in the assay on UACC-62 melanoma, 98.8%; in the assay on LOX IMVI melanoma it was 101%; with SK-MEL-28 melanoma, 113%.

Take `COc1cc2ncn3c(=O)c4c5c(sc4nc3c2cc1OC)CCCCC5`: the growth was 107% with HCT-15 colon; 112% in the assay with HT29 colon; 73.2% in the assay with SNB-75 CNS; 102% in the assay on SNB-19 CNS; 102% in the assay on U251 CNS; 90.9% with PC-3 prostate. Besides, the growth in the assay with SK-MEL-5 melanoma is 94.9%; in the assay with UACC-62 melanoma, 93.7%; in the assay on LOX IMVI melanoma, 88.2%; in the assay with SK-MEL-28 melanoma, 107%.

Regarding `O=C1CN(CCN2CC(=O)NC(=O)C2)CC(=O)N1`, the growth was 114% in the assay on HCT-15 colon; 110% with HT29 colon; 76.1% in the assay on SNB-75 CNS; 99% in the assay on SNB-19 CNS; 100% with U251 CNS; 89.8% in the assay with PC-3 prostate. Besides, the growth was 87% in the assay with SK-MEL-5 melanoma, 86.5% in the assay with UACC-62 melanoma, 93.7% in the assay on LOX IMVI melanoma and 121% in the assay on SK-MEL-28 melanoma.

`Nc1nccc2c1ccn2-c1cccc(NC(=O)c2ccc(N3CCOCC3)c(C(F)(F)F)c2)c1`: the growth in the assay on HCT-15 colon is 9.8% (active); in the assay with HT29 colon it was -47.2% (active); in the assay with SNB-75 CNS, 23.8%; with SNB-19 CNS it was 31.9%; in the assay with U251 CNS it was 8.89% (active); in the assay with PC-3 prostate, 18%. Moreover, the growth in the assay on SK-MEL-5 melanoma is -43.7% (active); with UACC-62 melanoma it was 13.8%; in the assay with LOX IMVI melanoma it was 5.35% (active); with SK-MEL-28 melanoma it was 47.3%.

As for `CC(Cc1cccc(C(F)(F)F)c1)NCCOC(=O)c1ccccc1` (stereo not given), the growth in the assay on HCT-15 colon was 105%; in the assay on HT29 colon, 115%; in the assay on SNB-75 CNS it was 99.5%; in the assay with SNB-19 CNS, 100%; with U251 CNS, 104%; with PC-3 prostate it was 103%. The growth in the assay on SK-MEL-5 melanoma is 89.5%; in the assay on UACC-62 melanoma, 102%; in the assay with LOX IMVI melanoma it was 96.3%; in the assay with SK-MEL-28 melanoma, 107%.

As for `CCCC(=O)Oc1ccc(/C(=C(\C)c2ccc(Cl)cc2)c2ccc(OCCN(CC)CC)cc2)cc1`, the growth in the assay on HCT-15 colon is -79.9% (active); in the assay with HT29 colon it was -50% (active); in the assay with SNB-75 CNS, -48.1% (active); in the assay on SNB-19 CNS, -38.1% (active); in the assay on U251 CNS it was -84.6% (active); in the assay with PC-3 prostate, -15.4% (active). In addition, the growth in the assay with SK-MEL-5 melanoma was -99.7% (active); in the assay on UACC-62 melanoma, -42.2% (active); in the assay on LOX IMVI melanoma, -98% (active); with SK-MEL-28 melanoma it was -69.8% (active).

`COC1=C(OC)C(=O)C=CC1=O`: the growth in the assay on HCT-15 colon was 108%; in the assay with HT29 colon it was 95.4%; in the assay with SNB-75 CNS, 110%; with SNB-19 CNS, 108%; in the assay with U251 CNS, 107%; in the assay on PC-3 prostate it was 92.7%. Further, the growth was 111% in the assay on SK-MEL-5 melanoma, 94.1% with UACC-62 melanoma, 100% in the assay with LOX IMVI melanoma and 120% in the assay with SK-MEL-28 melanoma.

For the compound `COc1cc(/C=C/C(=O)c2ccc(Oc3ncnc4ccccc34)cc2)cc(OC)c1OC`, the growth with HCT-15 colon is 41.5%; in the assay with HT29 colon, 79.7%; in the assay on SNB-75 CNS, 69.5%; in the assay on SNB-19 CNS it was 68.6%; in the assay on U251 CNS it was 60.3%; with PC-3 prostate it was 75.6%. The growth in the assay on SK-MEL-5 melanoma was 81%; in the assay with UACC-62 melanoma, 65.9%; in the assay on LOX IMVI melanoma it was 40.4%; with SK-MEL-28 melanoma it was 89.4%.

Regarding `CCOC(=O)C1CSC(C)(C(=O)OCC)N1` (stereo not given), the growth in the assay with HCT-15 colon was 101%; with HT29 colon, 87.9%; with SNB-75 CNS, 100%; in the assay with SNB-19 CNS, 107%; in the assay with U251 CNS, 106%; in the assay on PC-3 prostate it was 95.1%. The growth in the assay on SK-MEL-5 melanoma was 101%; with UACC-62 melanoma it was 105%; in the assay on LOX IMVI melanoma, 98.2%; in the assay on SK-MEL-28 melanoma it was 107%.

In the case of `Oc1ccc(O)c(-[n+]2ccccc2)c1`, the growth was 105% in the assay on HCT-15 colon; 93.6% in the assay on HT29 colon; 104% with SNB-75 CNS; 100% with SNB-19 CNS; 97.1% with U251 CNS; 92.5% with PC-3 prostate. For the same compound, the growth with SK-MEL-5 melanoma is 97.7%; with UACC-62 melanoma, 103%; in the assay with LOX IMVI melanoma it was 95.7%; in the assay on SK-MEL-28 melanoma, 116%.
